Assay results taken from the supplement of paper PMC3334620.
In all, about 33,000 sequences were measured (“E-score (-0.5 to 0.5)”: median about -0.035, highest 2% from about 0.34 on). This excerpt belongs to a sample that is enriched for the highest values.

The sequences below were run against T1, Mot3 (UniProt P54785) (assay: PBM E-score (8-mer binding enrichment) (E-score (-0.5 to 0.5)); higher = stronger / more preferred TF binding). Conditions: protein concentration: 200 nM; construct: GST-full length.
T1 sequence: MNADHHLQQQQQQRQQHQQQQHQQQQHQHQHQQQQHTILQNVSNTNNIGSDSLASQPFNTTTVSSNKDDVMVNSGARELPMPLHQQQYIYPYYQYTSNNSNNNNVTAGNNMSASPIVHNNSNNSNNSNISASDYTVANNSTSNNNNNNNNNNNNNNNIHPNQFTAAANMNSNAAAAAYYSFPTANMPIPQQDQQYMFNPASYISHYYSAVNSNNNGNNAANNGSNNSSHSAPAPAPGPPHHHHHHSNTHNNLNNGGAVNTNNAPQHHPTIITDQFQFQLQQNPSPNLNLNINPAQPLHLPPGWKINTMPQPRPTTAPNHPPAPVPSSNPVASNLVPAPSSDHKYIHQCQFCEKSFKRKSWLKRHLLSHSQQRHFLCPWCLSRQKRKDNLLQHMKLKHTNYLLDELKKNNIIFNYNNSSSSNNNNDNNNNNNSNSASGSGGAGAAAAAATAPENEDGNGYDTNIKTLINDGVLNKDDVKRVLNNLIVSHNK
Procedure: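 Universal 'all 10-mer' protein binding microarrays (Agilent AMADID 015681) probed with GST-tagged S. cerevisiae TFs (full-length or DBD) made by in vitro transcription/translation (PURExpress), about 100-200 nM. Bound TF was detected with fluorescent anti-GST. Each ungapped 8-mer (which stands for itself and its reverse complement) is scored by the PBM enrichment score (E-score), a modified Wilcoxon-Mann-Whitney statistic from -0.5 to +0.5, computed with the Universal PBM Analysis Suite. Scale: above 0.35 generally sequence-specific binding.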

In order of rising “PBM E-score” value:
1. CGGTGTCC  -0.376
2. CCGGCGAG  -0.369
3. GCATCGCA  -0.36
4. CGACTCTC  -0.347
5. ATCGGCGG  -0.342
6. GGAGGCCA  -0.34
7. CCCCTAAG  -0.313
8. ATGGCGGA  -0.302
9. TCCGGAGA  -0.297
10. AGAGGCCA  -0.274
11. AGCATCCT  -0.268
12. GGAGGCCC  -0.266
13. CTGGCCCA  -0.265
14. CGGCCGGA  -0.264
15. CCCGACGC  -0.262
16. GTGCCCCA  -0.248
17. ACTCCGGG  -0.248
18. AGAGAGGA  -0.246
19. CTCGGATC  -0.235
20. AGAGGCGA  -0.227
21. CGGCAAAG  -0.226
22. CGCTCATA  -0.225
23. CGGCAAAC  -0.217
24. CGGCCTGC  -0.212
25. AGTTAGAG  -0.21
26. ATCCATAG  -0.206
27. AAGCACCG  -0.206
28. CCCGTTGA  -0.205
29. GATCCATA  -0.201
30. ACTGGGCG  -0.198
31. GGTAGAGA  -0.198
32. GGAGGCGA  -0.194
33. GGCCGGAC  -0.187
34. CGTTGAGA  -0.183
35. GGGAAGCA  -0.178
36. CCGCCTAC  -0.166
37. CATCGAAG  -0.163
38. CGGCACCA  -0.159
39. AGTGGCCA  -0.158
40. GGGGGCAC  -0.156
41. AGCTAACC  -0.152
42. GGAGATAC  -0.137
43. GCGCTCCA  -0.136
44. GAGCCCAA  -0.136
45. AGAGGCAG  -0.133
46. CGACTTAC  -0.127
47. CGGCACCC  -0.126
48. ATCTACCG  -0.115
49. GTCGGGAA  -0.104
50. GTTCGCCA  -0.103
51. AAAGCACC  -0.0982
52. ATGCCCAA  -0.0977
53. GTGCGGTA  -0.0948
54. AAGGTGTG  -0.0849
55. CGCACCTC  -0.0771
56. TCTACCCA  -0.077
57. AGAGGCAT  -0.0714
58. CGAGGCAG  -0.0696
59. GACGCAAC  -0.0695
60. GCAGCCTA  -0.0663
61. TAAGGTGA  -0.0657
62. AGGATTGC  -0.0652
63. CCTCTTAC  -0.0603
64. TAGCACGA  -0.0559
65. ACGTTCTG  -0.0537
66. GGGTAAAC  -0.0508
67. CGAGCCAG  -0.0469
68. ACCAGTAG  -0.0459
69. GGGCACCC  -0.0287
70. CGGCACCG  -0.0283
71. TATCGGCA  -0.0281
72. CTAACCCA  -0.0185
73. ACTTTGCT  -0.0166
74. CCGAACAC  -0.0162
75. TGAGGGCA  -0.0148
76. CCAAGAGA  -0.0138
77. CAAAGCCC  -0.0136
78. CACTGGTA  -0.00383
79. AAGGATCA  0.0089
80. GGGCAAAC  0.0101
81. ACGCCTAC  0.0133
82. ATGGAGGA  0.0248
83. AAGCACCT  0.0273
84. AACAGCCT  0.0281
85. TGAGGCCA  0.0399
86. CGGTGTAC  0.0428
87. GTTCTGGA  0.0443
88. AACCTGGG  0.0477
89. CAAAGCAG  0.05
90. AGTTGGAC  0.0582
91. AGGCAGAT  0.0714
92. GTCGAACA  0.0718
93. GGGCAAAA  0.0722
94. CACACGAC  0.0741
95. GTTGCTTA  0.0798
96. CCATTGAA  0.0844
97. ATAAGATA  0.0848
98. TGGCAAAA  0.0985
99. TTACAGAA  0.106
100. CTTAGAAA  0.11
101. GGGTAAAA  0.112
102. ACGCTTAA  0.114
103. CCTATTGA  0.124
104. TAGTGACA  0.124
105. AGCGTTTC  0.127
106. TTAACGAA  0.128
107. ATGCAAAG  0.128
108. GTGTGCAA  0.128
109. ACGCACCT  0.129
110. AAGTAAAG  0.131
111. ATGCAAAT  0.146
112. ATGTAGGA  0.158
113. CACGTTGC  0.158
114. GAAATTTA  0.165
115. AAGTTTTG  0.167
116. GGGCACCA  0.171
117. ATACTTAA  0.173
118. CTGTAGAA  0.191
119. AATCGACA  0.201
120. ATAGCGCC  0.228
121. GCGTAGAA  0.232
122. CTGTAAAG  0.24
123. ACGTAAAC  0.251
124. AACACGGA  0.252
125. ATGTAGAG  0.252
126. AACACGGC  0.257
127. CTGCCTAA  0.258
128. CTGTACAC  0.265
129. ACGTAAAT  0.272
130. ATGCCTAA  0.278
131. CTGTAGGC  0.285
132. AACACGAG  0.288
133. GTGTAGTA  0.292
134. CTGTAAAC  0.295
135. CTGTAAAA  0.302
136. AGGTAAAC  0.302
137. ACACAACA  0.307
138. GACACGAC  0.31
139. GCGTAAAA  0.314
140. AACACGTC  0.316
141. CGAGGCAA  0.318
142. AGGTAAAT  0.318
143. AACACGTA  0.32
144. TTGTAAAA  0.321
145. GTGTACAA  0.325
146. AACACGAA  0.33
147. AACACGAC  0.344
148. GTGTACAC  0.344
149. AACACGAT  0.349
150. AACACGGT  0.353
151. GCGCCTAC  0.358
152. ATGTAGAA  0.359
153. ATGTAGGC  0.361
154. GTGTAGAA  0.364
155. AACACGTT  0.365
156. GTGTAAAA  0.377
157. GTGTAAAC  0.387
158. TGAGGCAA  0.389
159. GTGCCCAA  0.392
160. AGAGGCAA  0.409
161. CGAGGCAC  0.411
162. ATGTAAAG  0.411
163. ATGTAAAC  0.414
164. ATGTAAAA  0.415
165. ATGTAAAT  0.42
166. GGAGGCAA  0.437
167. AGAGGCAC  0.465
168. AGGCAAAA  0.467
169. AGGCAAAG  0.472
170. GGAGGCAC  0.474
171. AGGCAAAT  0.479
172. AGGCAAAC  0.482
173. GTGCCTAA  0.49
174. AGGCACCG  0.491
175. AGGCACCT  0.491
176. AGGCACCC  0.491
177. AGGCACCA  0.492
